Screens (PubChem BioAssay)
Most compounds without a hit are left out; they make up all but 10% or so of the library.
Luc counter: counter-screen: inhibitors of Kinase-Glo firefly luciferase; Q27757; Kinase-Glo luciferase, ATP luminescence, 8 min; Potency, µM (series often up to 38.3 µM), usual class: inhibitors; 0.28% of 200,000 active; AID 1379; active means well fitted inhibition curve with a large enough effect; inconclusive means small, poorly fitted or top-dose-only effect; further: nearly all actives have a fitted effect of over 60% in size
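Kinase-Glo luciferase light output from ATP and luciferin was measured with 10 uM ATP, within the enzyme's linear range. Buffer: 50 mM imidazole pH 7.2, 50 mM KCl, 7 mM MgCl2, 0.01% Tween 20, 0.05% BSA; luminescence read after 8 min at ambient temperature.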
IMPase inh: membrane-permeable compound that blocks inositol monophosphatase. P97697. CHO-M1 cells, IP1 accumulation, HTRF TR-FRET ratio. inhibition (IP1 accumulation), % at 46.1 µM. 120,000 tested, under 10 active. AID 901; active means well fitted curve in the direction sought with a large enough effect in the signal ratio, not every such curve was filed as active; inconclusive means small, poorly fitted or top-dose-only effect, or a change in a side signal; inactive means no such curve, though single readings can be large or run the other way; the % refers to the signal ratio;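 further: cells stimulated with carbachol in lithium chloride buffer; higher means more IMPase inhibition seen as more IP1 and lower FRET ratio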
Target sequence (P97697 whole entry, looked up): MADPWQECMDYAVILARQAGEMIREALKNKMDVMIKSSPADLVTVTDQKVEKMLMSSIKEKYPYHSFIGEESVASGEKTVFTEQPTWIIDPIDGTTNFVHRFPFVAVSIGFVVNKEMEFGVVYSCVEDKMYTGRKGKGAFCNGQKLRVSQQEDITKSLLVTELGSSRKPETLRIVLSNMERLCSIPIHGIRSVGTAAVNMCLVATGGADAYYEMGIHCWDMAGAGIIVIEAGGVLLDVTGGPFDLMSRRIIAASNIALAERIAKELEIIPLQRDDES
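In this qHTS, compounds (final up to 46 uM) act on CHO-M1 cells that are then activated through the M1 receptor with carbachol, in pH 7.4 buffer containing 50 mM LiCl, for 30 min. IP1 accumulation is quantified by the IP-One immunoassay.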
PNC assembly inh: inhibitors of perinucleolar compartment assembly | PC3M PTB-GFP, PNC prevalence imaging, 16 h; active compounds read low | AID 2417 | 3.1% of 140,000 active | activity change (PNC), negative = inhibition, % at 10 µM;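 active means readout at or below -70, meaning at least 70% loss of cells showing the perinucleolar compartment, a nuclear body marking cancer cells; inconclusive means readout between -30 and a set limit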
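Read-out is percentage of cells bearing a perinucleolar compartment, from automated 20x imaging of fixed, Hoechst-stained PC3M PTB-GFP cells. Cells were seeded 4 h, then exposed 16 h to compound (23 nl of library stock) in duplicate plates.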
LMNA splice mod: modulators of lamin A splicing; HeLa LMNA splicing GFP/RFP minigene ratio, 48 h; Potency, µM (doses to about 46.1 µM), usual class: inhibitors; 0.01% of 200,000 active; AID 1487; active means well fitted inhibition curve with a large enough effect in the signal ratio, with a control signal flat, not every such curve was filed as active; inconclusive means small, poorly fitted or top-dose-only effect, or effect the other way, or a change in a side signal; the % refers to the signal ratio
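S3 HeLa cells stably expressing lamin A-EGFP splicing minigene plus DsRed2, 600 cells/well, 48 h compound exposure at 37C. Laser-scanning cytometry; analysed as GFP (500-530 nm)/RFP (575-640 nm) total intensity ratio; 0.5% DMSO vehicle.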
ALDH1A1 inh: inhibitors of human aldehyde dehydrogenase 1A1 | P00352 | Purified ALDH1A1, NADH fluorescence, propionaldehyde substrate | Potency, µM (titrated, usually from 75.3 µM), most hits filed as inhibitors | 7.3% of 220,000 active | AID 1030
HPGD block: inhibitors of human 15-hydroxyprostaglandin dehydrogenase (HPGD). P15428. purified HPGD, NADH fluorescence kinetic, PGE2 substrate. Potency, µM, usual class: inhibitors. 4.3% of 150,000 active
Target sequence (P15428 whole entry, looked up): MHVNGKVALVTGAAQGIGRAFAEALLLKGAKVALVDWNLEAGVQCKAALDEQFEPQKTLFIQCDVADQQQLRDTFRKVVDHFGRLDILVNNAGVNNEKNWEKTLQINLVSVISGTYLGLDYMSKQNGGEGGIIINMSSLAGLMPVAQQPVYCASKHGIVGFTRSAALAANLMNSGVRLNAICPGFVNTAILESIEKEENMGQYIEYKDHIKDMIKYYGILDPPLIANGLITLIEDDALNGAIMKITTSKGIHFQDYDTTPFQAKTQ
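NADH formation kinetics: reaction with 30 uM PGE2 and 1 mM NAD+ (final), 20 nM enzyme, Tris-HCl pH 8 with Tween 20, after 15 min compound preincubation at room temperature. Fluorescence change, last versus first of five reads.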
Numbers stand for hits; n = inactive; u = inconclusive; x = no result shown; [ ] = dose if it differs, or a comment. Unless noted, the call rests on the fitted dose curve; in most records, active means well fitted inhibition curve with a large enough effect (not every such curve was filed as active); inconclusive means small, poorly fitted or top-dose-only effect, or another doubt; inactive means no such curve, though single readings can be large or run the other way.

SMILES | Luc counter | IMPase inh | PNC assembly inh | LMNA splice mod | ALDH1A1 inh | HPGD block
C/C(=N\NC(=O)CCCCCNC(=O)c1ccccc1)c1ccccc1O | n | x | n | n | n | n
O=C(NC(Cc1c[nH]c2ccccc12)C(=O)Nc1ccc(OC(F)(F)F)cc1)c1cccs1 (stereo not given) | n | x | -113.0 | u | n | n
CC(C)C1CC(CCNCc2ccc(N(C)C)cc2)(c2ccccc2)CCO1 (stereo not given) | x | n | n | n | 20µM | x
S=C(c1c[nH]c2ccccc12)N1CCOCC1 | n | x | x | u | 20µM | x
O=c1[nH]c(=O)c2cc([N+](=O)[O-])cc([N+](=O)[O-])c2[nH]1 | n | x | x | x | n | x
CCCCC/C=C\C[C@@H](O)/C=C/C=C\C/C=C\CCCC(=O)O | n | x | x | x | n | n
CCCCCn1cnc2c(sc3nc4c(cc32)CSC(C)(C)C4)c1=O | n | x | u | n | 2.82µM | u
COc1cccc(C2(c3cccc(OC)c3)CC2C(=O)Nc2ccccc2Cl)c1 (stereo not given) | n | n | -82 | n | n | n
COc1cc(C(=O)N2CCN(c3ccc(C)cc3C)CC2)cc(OC)c1OC | n | n | -119 | u | n | n
COC(=O)C1Sc2[nH]c(=O)sc2C(c2ccc(Cl)cc2)C1C(=O)OC (stereo not given) | n | n | n | n | 11µM | n
CCC(CC)C(=O)Nc1cccc(-c2nc3ncccn3c2C)c1 | x | x | x | n | x | x
COc1ccc(CN2C3CCCC2CC(NC(=O)Nc2ccccc2)C3)cc1 (stereo not given) | n | n | n | n | n | n
Cc1ccc(NC(=O)c2ocnc2C)cc1Cl | n | n | n | u | u | n
COc1ccccc1N1CCN(c2ncnc3c2cnn3C)CC1 | x | x | x | n | x | x
O=C(c1ccc(CNS(=O)(=O)c2ccccc2)cc1)N1CCN(Cc2ccccc2)CC1 | n | n | n | u | n | u
COC(=O)CSc1nnc(-c2ccc(NS(=O)(=O)c3ccccc3)cc2)o1 | n | n | n | n | n | 17.8µM
CCOCCCNC(=O)c1cn(CC(C)C)c(=O)c2cc(OC)c(OC)cc12 | n | n | n | n | 20µM | n
COc1ccc(N=Cc2cc(Cc3ccccc3Cl)cc([N+](=O)[O-])c2O)cc1OC | n | x | x | x | 7.08µM | x
O=C1CCCC2=C1C(c1ccccc1)NC(=S)N2 (stereo not given) | n | x | x | x | u | x
CS(=O)(=O)N1CCC2(CCN(C(c3ccccc3)c3ccccc3)CC2)CC1 | n | x | x | x | n | n
CCOC(=O)CSc1nc2sc3c(c2c(=O)n1-c1ccc(OC)cc1)CC(C(C)C)OC3 (stereo not given) | x | n | x | x | x | x
Cn1c(=O)c2c(SCC(=O)NCC3CCCO3)nc(-c3cccc(F)c3)nc2n(C)c1=O (stereo not given) | x | x | x | n | x | x
COc1ccc(C(=O)OCC(=O)Nc2ccccc2)cc1[N+](=O)[O-] | n | x | x | n | u | x
CN(C)CCN1CCc2ccccc21 | n | n | n | u | u | n
c1ccc(Nc2nc3ccccc3[nH]2)nc1 | n | n | u | n | u | 32µM
SMILES | Luc counter | IMPase inh | PNC assembly inh | LMNA splice mod | ALDH1A1 inh | HPGD block
CC(C)CC(N=Cc1c(O)c2ccccc2oc1=O)C(=O)O (stereo not given) | n | x | x | x | 14µM | x
CC(C)(C)C(=O)Nc1nc2c(s1)CN(Cc1ccccc1)CC2 | n | x | x | n | 31.6µM | x
Cc1cccc(NC(=O)CCSc2ccccn2)c1 | n | x | n | n | u | 14.1µM
CC(=O)c1c(N2CCOCC2)nc(=O)n(-c2ccccc2)c1C | n | n | -80.4 | n | n | n
CC(=O)c1ccc(NC(=O)CSCC(=O)Nc2ccc3ccccc3c2)cc1 | n | n | u | n | u | n
Cc1cc(C)c2c(NC(=O)CCl)nn(C)c2n1 | n | x | x | n | u | x
Cc1ccc(-c2cc(C(=O)Nc3ccc4c(c3)OCCO4)c3ccccc3n2)cc1 | u | n | n | n | n | n
COC(=O)c1ccc(C2NC(=O)c3c(sc(C)c3C)N2)cc1 (stereo not given) | x | x | x | x | 24µM | x
COc1ccc(S(=O)(=O)N(CC(=O)N2CCC(C)CC2)c2ccc(C)cc2)cc1 | x | n | x | x | x | x
Cc1ccc(-c2nnc(CSc3nnc(COc4ccccc4)n3-c3ccccc3)o2)cc1 | n | n | n | u | n | n
O=C(Nc1ccccc1)c1ccccc1OCc1cccc([N+](=O)[O-])c1 | n | x | -99.3 | n | u | n
Cc1[nH]nc(N=CC2=C(O)CC(C)(C)CC2=O)c1-c1ccc(Cl)cc1 | n | n | n | n | 14µM | n
Cc1ccc(C2(CCNS(=O)(=O)c3ccc(C)cc3)CCOC(C(C)C)C2)cc1 (stereo not given) | n | x | n | u | u | n
COc1ccccc1CNC(=O)COCc1cc(-c2cccs2)on1 | x | x | x | n | x | x
CCOc1cc(/C=N/n2cnnc2)ccc1OS(=O)(=O)c1ccc(C)cc1 | n | x | x | n | 22.4µM | x
O=[N+]([O-])c1ccccc1S(=O)(=O)Oc1ccccc1/C=N/n1cnnc1 | n | x | u | n | n | 17.8µM
CS(=O)(=O)c1ccc(C(O)C(CO)NC(=O)C(Cl)Cl)cc1 (stereo not given) | n | x | x | x | n | n
CCC1CCC(NC2CCCCNC2=O)CC1 (stereo not given) | n | n | -107.1 | n | n | n
O=C(Nc1ccc(Nc2ccccc2)cc1)C(Cl)(Cl)Cl | n | x | n | u | u | 31.6µM
